In PubChem BioAssay (EPA / NIEHS):
Where “and” joins values, the source holds several entries; their conditions need not be identical. Identical values can stand only once. Results filed as inconclusive are left out. Where a structure was tested more than once in an assay, its records may differ in their call. Calls of active or inactive are those of the source. How the source made its calls: active means hit-call score of the fitted dose curve at least 0.9, where 1 is the maximum; inconclusive means response in the unintended direction; inactive means score below 0.9.

Experiments:
[1] = TOX21_p53_BLA_p2_viability: Viability Assessment in the Tox21 HCT-116 p53 Agonism Beta-lactamase Assay, Phase 2 (AID 2283591);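 further: compound exposure lasted 16 h at 37 °C; actives lower the ATP signal meaning cytotoxicity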
Procedure, shortened: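 HCT-116 p53-bla cells (4000/well) rested 5 h at 37C, then received compounds in DMSO (217-fold dilution) for 16 h at 37C, 5% CO2. After the CCF4 read, CellTiter-Glo was added; ATP luminescence was read after 30 min at room temperature.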

[2] = biological target: Cellular tumor antigen p53 (Homo sapiens) (UniProt P04637); assay: TOX21_p53_BLA_p2_ratio: Tox21 HCT-116 p53 Agonism Beta-lactamase Assay, Ratio, Phase 2 (AID 2283592)
Procedure, shortened: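 Plated HCT116 p53-bla cells (4000/well) received compound after 5 h, then 16 h at 37C/5% CO2. CCF4-AM added, 2 h RT. Ratio of 460 to 530 nm emission taken as the p53 reporter signal.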

[3] = TOX21_p53_BLA_p3_viability: Viability Assessment in the Tox21 HCT-116 p53 Agonism Beta-lactamase Assay, Phase 3 (AID 2283593);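 further: cells exposed to compound for 16 h before reading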
Procedure, shortened: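 HCT-116 cells (4000/well) rested 5 h at 37C, then got DMSO compounds by pin tool (217-fold dilution) for 16 h at 37C, 5% CO2. After the bla read, CellTiter-Glo was added and luminescence read at 30 min, room temperature.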

[4] = biological target: Cellular tumor antigen p53 (Homo sapiens) (UniProt P04637); assay: TOX21_p53_BLA_p3_ratio: Tox21 HCT-116 p53 Agonism Beta-lactamase Assay, Ratio, Phase 3 (AID 2283596)
Procedure, shortened: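 Cells were seeded at 4000/well, rested 5 h at 37C, then dosed with DMSO compound solutions (217-fold dilution) for 16 h. CCF4-AM substrate was loaded for 2 h at room temperature, and the 460/530 nm emission ratio was fitted for gain of signal versus DMSO.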

[5] = TOX21_p53_BLA_p4_viability: Viability Assessment in the Tox21 HCT-116 p53 Agonism Beta-lactamase Assay, Phase 4 (AID 2283597);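 further: hits lower the luminescence signal meaning cytotoxicity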
Procedure, shortened: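 Readout: ATP luminescence (CellTiter-Glo), measured 30 min after reagent addition at RT. The reagent followed a 2 h CCF4-AM incubation, and the cells had been exposed to compound for 16 h at 37C.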

[6] = biological target: Cellular tumor antigen p53 (Homo sapiens) (UniProt P04637); assay: TOX21_p53_BLA_p5_ratio: Tox21 HCT-116 p53 Agonism Beta-lactamase Assay, Ratio, Phase 5 (AID 2283599)
Procedure, shortened: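 HCT-116 cells carrying a p53-inducible beta-lactamase reporter were seeded at 4000 cells/well and dosed after 5 h with compound in DMSO (217-fold dilution). After 16 h at 37C, CCF4-AM substrate was added for 2 h, and the 460/530 nm emission ratio was scored as gain-of-signal versus DMSO.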

[7] = TOX21_p53_BLA_p5_viability: Viability Assessment in the Tox21 HCT-116 p53 Agonism Beta-lactamase Assay, Phase 5 (AID 2283600)
Procedure, shortened: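 Workflow: seed 4000 cells per well, wait 5 h, add compounds (DMSO, 217-fold dilution), incubate 16 h, load CCF4-AM 2 h, add CellTiter-Glo, read luminescence after 30 min.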

[8] = biological target: Cellular tumor antigen p53 (Homo sapiens) (UniProt P04637); assay: TOX21_p53_BLA_p4_ratio: Tox21 HCT-116 p53 Agonism Beta-lactamase Assay, Ratio, Phase 4 (AID 2283601)
Procedure, shortened: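 HCT116 cells carrying an inducible beta-lactamase reporter were plated at 4000 cells/well, rested 5 h, then exposed to compounds in DMSO (217-fold dilution) for 16 h at 37C. CCF4-AM substrate was loaded 2 h at room temperature; 460/530 nm emission ratio scored gain-of-signal versus DMSO.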

[9] = biological target: Estrogen receptor (Homo sapiens) (UniProt P03372); assay: NVS_NR_hER: NovaScreen (NVS) Nuclear Receptor Binding Assay for human Estrogen Receptor (ER) (AID 2283348)
Procedure, shortened: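 Radiodetection of ligand displacement in a lysate-based, cell-free format using MCF7 extracts, read at 18 hours. Duplicate 25 uM primary testing, then concentration series for actives.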

Measured: AC50

Chain of Cellular tumor antigen p53 (Homo sapiens) (P04637 whole entry, looked up): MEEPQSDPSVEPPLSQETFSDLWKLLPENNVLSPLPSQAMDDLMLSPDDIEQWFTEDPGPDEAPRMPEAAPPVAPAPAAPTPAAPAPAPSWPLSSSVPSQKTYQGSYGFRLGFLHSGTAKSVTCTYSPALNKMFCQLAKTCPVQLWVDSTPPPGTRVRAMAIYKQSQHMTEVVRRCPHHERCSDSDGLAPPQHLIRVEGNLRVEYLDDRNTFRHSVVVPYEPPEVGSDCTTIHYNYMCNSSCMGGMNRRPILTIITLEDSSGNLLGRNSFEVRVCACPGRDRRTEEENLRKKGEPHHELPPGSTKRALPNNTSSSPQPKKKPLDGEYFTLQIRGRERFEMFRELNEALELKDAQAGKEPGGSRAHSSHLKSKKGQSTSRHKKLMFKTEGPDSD
Chain of Estrogen receptor (Homo sapiens) (P03372 whole entry, looked up): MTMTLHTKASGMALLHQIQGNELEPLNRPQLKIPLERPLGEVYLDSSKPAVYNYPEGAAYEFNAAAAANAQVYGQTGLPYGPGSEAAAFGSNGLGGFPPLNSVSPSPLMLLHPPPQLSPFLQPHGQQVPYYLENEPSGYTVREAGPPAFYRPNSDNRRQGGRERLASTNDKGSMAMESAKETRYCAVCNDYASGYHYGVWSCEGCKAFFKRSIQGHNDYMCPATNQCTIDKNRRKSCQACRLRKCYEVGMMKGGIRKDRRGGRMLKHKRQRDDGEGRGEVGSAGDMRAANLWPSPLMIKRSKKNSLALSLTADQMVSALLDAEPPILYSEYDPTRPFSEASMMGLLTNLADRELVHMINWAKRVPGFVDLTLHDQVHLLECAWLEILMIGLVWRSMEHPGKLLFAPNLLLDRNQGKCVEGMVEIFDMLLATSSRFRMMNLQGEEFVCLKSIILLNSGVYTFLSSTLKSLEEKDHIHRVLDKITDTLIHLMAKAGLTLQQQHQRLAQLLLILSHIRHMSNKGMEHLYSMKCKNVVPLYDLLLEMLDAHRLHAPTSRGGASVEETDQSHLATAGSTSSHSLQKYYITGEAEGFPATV

CNCCC(Oc1ccc(C(F)(F)F)cc1)c1ccccc1 (stereo unspecified)
active: [1] 68.1 µM | [3] 74 µM | [5] 67.3 µM and 33.8 µM | [7] 73.2 µM
inactive: [1] | [2] | [3] | [4] | [6] | [7] | [8]

CC(=O)O[C@]1(C(C)=O)CC[C@H]2[C@@H]3C=C(Cl)C4=CC(=O)CC[C@]4(C)[C@H]3CC[C@@]21C
active: [2] 43.1 µM | [4] 72.5 µM | [5] 21.8 µM | [8] 38 µM
inactive: [1] | [2] | [3] | [4] | [5] | [6] | [7] | [8]

C=C1CC[C@H](O)C/C1=C/C=C1\CCC[C@]2(C)[C@@H]([C@H](C)CCCC(C)C)CC[C@@H]12
inactive: [1] | [2] | [4] | [6] | [7] | [8]
active: [1] 77.7 µM | [3] 63.2 µM and 34.4 µM | [5] 45.7 µM and 37.2 µM | [7] 73.6 µM | [8] 76.7 µM

CC(O)(c1ccc(Cl)cc1)c1ccc(Cl)cc1
inactive: [9] | [1] | [3] | [4] | [5] | [6] | [8]

CC(=O)Oc1ccccc1C(=O)Nc1ncc([N+](=O)[O-])s1
active: [1] 10.7 µM | [2] 2.61 µM and 14.1 µM | [3] 4.46 µM and 6.54 µM | [4] 1.19 µM and 15.5 µM | [5] 12.7 µM | [6] 3.18 µM and 22.4 µM | [7] 10.7 µM | [8] 5.33 µM
inactive: [1] | [5] | [7] | [8]

CCCCCCCCCCCCCCCCCCOCC(COP(=O)([O-])OCC[N+](C)(C)C)OC (stereo unspecified)
active: [1] 36.3 µM | [2] 43.6 µM

OC(CN1CCCCC1)c1cc(-c2ccccc2)on1 (stereo unspecified)
inactive: [1]

CCc1nn(CCCN2CCN(c3cccc(Cl)c3)CC2)c(=O)n1CCOc1ccccc1
active: [3] 18.9 µM | [5] 23 µM and 14.9 µM
inactive: [1] | [2] | [3] | [4] | [6] | [7] | [8]

Cc1cccc2cccnc12
inactive: [1] | [2] | [3] | [4] | [5]

CSc1ccc2c(c1)N(CCC1CCCCN1C)c1ccccc1S2 (stereo unspecified)
active: [1] 37 µM and 75.4 µM | [2] 43.6 µM and 79 µM | [3] 73 µM | [5] 35.8 µM and 59.3 µM | [6] 43.3 µM and 86 µM | [7] 43.8 µM and 85.2 µM | [8] 43.4 µM and 82.3 µM
inactive: [3] | [4]

Oc1cccc(O)c1O
inactive: [1] | [2] | [3] | [4] | [5] | [6] | [7] | [8]
active: [2] 75.6 µM

Nc1cc(S(=O)(=O)O)ccc1O
inactive: [1] | [2] | [3] | [4] | [5] | [6]

COC(=O)C1=C(C)NC(C)=C(C(=O)OC)C1c1ccccc1[N+](=O)[O-]
inactive: [1] | [2] | [3] | [4] | [5] | [6] | [7] | [8]
active: [3] 38.3 µM

C=C(CC)C(=O)c1ccc(OCC(=O)O)c(Cl)c1Cl
active: [2] 13.8 µM and 6.46 µM | [4] 50.8 µM and 38.9 µM | [5] 45.8 µM | [6] 24.7 µM | [8] 25.2 µM
inactive: [1] | [3] | [5] | [6] | [7] | [8]

CCCCCOC(=O)CCCC
inactive: [1] | [2] | [3]

COC(=O)[C@H]1[C@H]2C[C@@H]3c4[nH]c5ccccc5c4CCN3C[C@H]2C[C@@H](OC(=O)c2cc(OC)c(OC)c(OC)c2)[C@@H]1OC
inactive: [1] | [2] | [3] | [4] | [5] | [6] | [7] | [8]
active: [5] 6.8 µM | [8] 15.7 µM

Oc1cccc(-c2c3nc(c(-c4cccc(O)c4)c4ccc([nH]4)c(-c4cccc(O)c4)c4nc(c(-c5cccc(O)c5)c5ccc2[nH]5)CC4)C=C3)c1
inactive: [3] | [4] | [7]
active: [1] 20.2 µM and 17.5 µM | [2] 26.1 µM and 33.8 µM | [3] 35.7 µM | [4] 37.4 µM | [5] 17 µM and 33.2 µM | [6] 37.1 µM and 38.3 µM | [7] 42.9 µM | [8] 24.5 µM and 36.4 µM

O=S(=O)(O)c1ccc2nc(-c3ccccc3)[nH]c2c1
active: [1] 30.2 µM and 19.9 µM | [3] 15.6 µM | [5] 33.8 µM and 23 µM | [7] 24.8 µM
inactive: [2] | [3] | [4] | [7] | [8]

Cc1c(C)c2c(c(C)c1OC(=O)CCC(=O)O)CC[C@@](C)(CCC[C@H](C)CCC[C@H](C)CCCC(C)C)O2
active: [3] 46.5 µM and 41.2 µM | [4] 67.7 µM
inactive: [1] | [2] | [4] | [5] | [6] | [7] | [8]

CCOC(=O)c1c(C)n(C)c2ccc(O)cc12
inactive: [1] | [2] | [3] | [4] | [5] | [6]

O=C(CCCCCCC(=O)Nc1ccccc1)NO
active: [2] 420 nM and 686 nM | [4] 0.874 µM | [5] 4.47 µM and 7.11 µM | [6] 1.08 µM and 842 nM | [8] 904 nM and 534 nM
inactive: [1] | [3] | [4] | [7]

C[N+]1(CC2COC(c3ccccc3)(c3ccccc3)O2)CCCCC1 (stereo unspecified)
inactive: [1] | [2] | [3] | [4] | [5]

CCCCCCCCCC(=O)NO
active: [2] 23.1 µM | [8] 24.3 µM
inactive: [1] | [2] | [3] | [4] | [5] | [6] | [7] | [8]
